In PubChem BioAssay AID624125 (The Scripps Research Institute Molecular Screening Center, 2012):
Hit rate of the full screen: of about 360,000 compounds, about 2,600 (0.72%) were called active.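 The calls were made as follows: active = inhibition above its plate's cutoff, the mean inhibition of sample wells plus 3 SD (cut at about 27% in these data); inactive = the rest.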 Only a selection was taken, and actives are over-represented in it overall.

target: Muscarinic acetylcholine receptor M4 (Homo sapiens) (UniProt P08173); assay: CHRM4 blockers of acetylcholine calcium response – CHO cells, Fluo-8 calcium fluorescence, primary screen (AID 624125); details: CHO-hM4 cells, ACh EC80, Fluo-8 calcium fluorescence; at 3 µM; hits give high values;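 also: 0% = acetylcholine EC80 with DMSO and 100% = DMSO without agonist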
Sequence (P08173 whole entry, looked up): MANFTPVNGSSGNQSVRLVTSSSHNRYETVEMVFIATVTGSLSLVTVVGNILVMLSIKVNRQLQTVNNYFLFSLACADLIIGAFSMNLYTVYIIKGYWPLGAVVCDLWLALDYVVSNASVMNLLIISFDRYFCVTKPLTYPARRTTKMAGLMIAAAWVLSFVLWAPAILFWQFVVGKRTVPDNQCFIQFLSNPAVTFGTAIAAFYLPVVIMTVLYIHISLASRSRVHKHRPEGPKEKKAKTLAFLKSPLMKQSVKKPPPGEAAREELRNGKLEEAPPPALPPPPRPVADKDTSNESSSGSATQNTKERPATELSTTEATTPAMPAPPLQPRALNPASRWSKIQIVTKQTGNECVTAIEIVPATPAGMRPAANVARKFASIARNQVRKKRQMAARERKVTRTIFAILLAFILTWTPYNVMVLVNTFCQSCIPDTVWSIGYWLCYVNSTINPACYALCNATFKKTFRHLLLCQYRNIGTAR

inhibition, inactive:
Cc1c(Cl)cccc1NC(=O)CSc1ccc(-c2cccnc2)nn1 4.65%
COC(=O)C1=C(N)Oc2cc(C)[nH]c(=O)c2C1c1ccc(Cl)cc1 (centres undefined) 0.29%
CN(CCc1ccccc1)c1ccc([N+](=O)[O-])cn1 10.7%
CCC(C)[C@H](NC(=O)N1CCn2c1nc1ccccc12)C(=O)NCc1ccc(OC)cc1 (some centres undefined) -15.9%
O=C(C1CCN(CC2CCCCC2)CC1)N1CCCC1 -6.1%
O=C1C2(c3ccccc3)CN(CCCO)CC1(c1ccccc1)CN(CCCO)C2 4.09%
CCCCNCCS(=O)(=O)NCc1ccccc1 7.64%
Cc1ccc(C(=O)NCC(=O)OCc2nnc(-c3ccccc3)o2)cc1 8.37%
CSc1ccccc1NC(=O)c1ccc2c(c1)CCN2S(C)(=O)=O -5.17%
CN1C(=O)CC(N2CCN(c3ccccn3)CC2)C1=O (centres undefined) 2.5%
CCNS(=O)(=O)c1ccc(NC(=O)c2cncc(Br)c2)cc1 -2.17%
O=C(O)C(c1cccs1)C1(O)CCCCC1 (centres undefined) 5.22%
Clc1ccc(C=NC23CN4CN(CN(C4)C2)C3)cc1 -1.64%
Cc1ccc(C2Nc3ccccc3C(=O)N2CCN2CCNC2=O)cc1 (centres undefined) -5.69%
CN(C)C1=NC[C@H](Cc2ccccc2)N1CCc1ccc(F)cc1 -0.99%
CCN(CC)N=Nc1cccc(NC(C)=O)c1 5.94%
CN(C(=O)CSc1nnc(-c2ccc(C(C)(C)C)cc2)n1C)C1CCS(=O)(=O)C1 (centres undefined) 0.43%
CCN(CC(=O)Nc1ccccc1OC)C(=O)CC1CC2CCC1C2 (centres undefined) 0.94%
CC1Cc2[nH][nH]c(=O)c2C(C2CCCC2)O1 (centres undefined) 3.85%
CC(=O)c1ccc(N2CCN(C(=O)c3ccc4nc[nH]c4c3)CC2)cc1 4.68%
CN(C(=O)CN1C(=O)/C(=C/c2ccc(Cl)cc2)SC1=S)C1CCS(=O)(=O)C1 (centres undefined) -3.95%
CC1CCc2c(sc3c2C2=NS(=O)(=O)CCN2C=N3)C1 (centres undefined) -3.55%
O=[N+]([O-])c1ccc(CN2CC(N3CC=CC3)CS2(=O)=O)cc1 (centres undefined) -1.16%
Cc1cc(O)ccc1NC1=CC(=O)CC(C)(C)C1 2.61%
CC(=O)N(CC1CCCO1)C1(C(=O)NC2CCCC2)CCCCC1 (centres undefined) -5.29%
CC1O[C@@H](OC2C(O)C(C)O[C@H](OC(=O)[C@]34CCC(C)(C)C[C@H]3C3=CCC5[C@@]6(C)CC(O)C(O[C@@H]7OC(CO)C(O)[C@@H](O)[C@@H]7O)[C@@](C)(C(=O)O)C6CC[C@@]5(C)[C@]3(CO)CC4)C2O[C@H]2OC(C)[C@@H](O[C@@H]3OCC(O[C@@H]4OC(CO)C(O)[C@H](O)C4O)[C@@H](O)[C@@H]3O)[C@H](O)C2O)C(O)C(O)C1O (some centres undefined) 4.49%
Cc1ccc(NC(=O)COC(=O)C2C3CC4OC(=O)C2C4C3)cc1Cl (centres undefined) 15.9%
COc1cc(OC)c2ccc(=O)oc2c1C(CCN1CCN(c2ccccc2)CC1)c1ccc2c(c1)OCO2 (centres undefined) 4.01%
C=CC1=C(C(=O)O)N2C(=O)[C@@H](NC(=O)/C(=N\OCC(=O)O)c3csc(N)n3)[C@H]2SC1 -25.2%
OCCC1CN(Cc2cccc(OC3CCCC3)c2)CCN1Cc1ccsc1 (centres undefined) 2.69%
CC(=O)Nc1ccccc1OC(C)C(=O)N1CCC(C)CC1 (centres undefined) -7.56%
CCOc1ccc(S(=O)(=O)N(CC(=O)NCC(F)(F)F)Cc2ccco2)cc1 -2.55%
CCOc1cc(-c2noc(CCCC(=O)NC3CCCCC3)n2)ccc1OC -15.3%
O=C(NCCCc1ccccc1)c1cc(COc2c(F)cccc2F)on1 -4.04%
Cc1c([N+](=O)[O-])c(N)nn1C -10.8%
CCCCc1nc2ccc(F)cc2cc1C -4.37%
COc1cccc(CNC(=O)CCC2CCCN(C(=O)c3cc(C)[nH]n3)C2)c1 (centres undefined) -0.4%
CN(CCC#N)c1ncnc2scc(-c3ccccc3)c12 -1.83%
CS(=O)(=O)c1ccc(C(=O)NNC(=O)c2cccs2)cc1 0.8%
C/C(=N\N1CCN(Cc2ccc(C)cc2)CC1)c1ccco1 1.69%
N=c1c2c3c(sc2ncn1CCCN1CCOCC1)CCCCC3 10.8%
CCN1CCN(c2ccc(S(=O)(=O)N3CCCCC3)cc2NC(=O)c2cccc(NC(C)=O)c2)CC1 -6.66%
CC(C)c1cc(C(=O)N/N=C/c2ccoc2)c(O)c(C(C)C)c1 5.01%
Cn1c(=O)c2c(SCC(=O)NCC3CCCO3)nc(CC(C)(C)C)nc2n(C)c1=O (centres undefined) 2.72%
CCOC(=O)c1cc(-c2ccccc2C)n(Cc2cc(C)no2)n1 4.03%
CCCC(=O)Nc1ncnc2c1ncn2[C@@H]1O[C@@H]2OP(=O)(O)OC[C@H]2[C@H]1OC(=O)CCC -12.4%
COC(=O)c1c(C)oc(C)c1S(=O)(=O)NCc1ccc(Cl)cc1 12.7%
COc1ccc(C(=O)OCC(=O)NCC2CCCO2)cc1[N+](=O)[O-] (centres undefined) -10.6%
CC(C)C(NS(=O)(=O)c1cccs1)C(=O)Nc1nc(C(C)(C)C)cs1 (centres undefined) -1.31%
CCS(=O)(=O)N1CCCC(C(=O)NCCCN(C)Cc2ccccc2)C1 (centres undefined) 6.16%
CCOC(=O)N1CCN(C(=O)c2cn(C)c3ccc(S(=O)(=O)N(CC)CC)cc3c2=O)CC1 -13.5%
CCOc1cc(CNCc2ccccn2)ccc1OCC(=O)NC(C)(C)C 1%
Cc1ccc(C)c(S(=O)(=O)Nc2cccc(-n3cnnn3)c2)c1 4.01%
O=C(/C=C/[C@H]1O[C@@H](n2ccc(=O)[nH]c2=O)[C@H](O)[C@@H]1O)NCc1ccccn1 -0.74%
CCN1CCN(CC(=O)c2cc(OC)c(OC)c(OC)c2)CC1 3.39%
Cc1ccc(S(=O)(=O)N(CC(=O)NCCSC2CCCCC2)c2ccccc2F)cc1 -2.75%
COc1ccc(S(=O)(=O)N2CCCC(C(=O)N3CCN(C)CC3)C2)cc1C (centres undefined) -3.22%
CC(=O)NC(C(=O)NCC(N)=O)C(C)C (centres undefined) -7.93%
CCC1CCC/C1=N\NC(=O)c1ccc(Cl)cc1 (centres undefined) 6.05%
Cc1cc(=O)oc2c3c(cc(OCC(=O)N[C@H](C(=O)O)c4ccccc4)c12)OC(C)(C)CC3 -5.66%
COc1cccc(CNC(=O)CCC2CCCN(Cc3ccc(OC(F)F)cc3)C2)c1 (centres undefined) 8.05%
Cc1ccc(CN2CCN(Cc3ccc(OCCO)cc3)CC2CCO)o1 (centres undefined) 2.78%
CN(CC(=O)Nc1ccc(F)cc1)CC(=O)Nc1ccc(Cl)c(S(=O)(=O)N2CCOCC2)c1 -7.68%
C=CC[C@@H](CC(=O)N[C@@H](CO)Cc1ccccc1)C(=O)NCCOC(=O)[C@@H](CC=C)CC(=O)OC(C)(C)C -5.01%
COc1cc(OC)cc(-c2nnc(SCC(=O)Nc3ccc(C(=O)O)cc3)s2)c1 3.22%
O=C(NCc1ccccc1)[C@H]1C[C@@H]1[C@H](NP(=O)(c1ccccc1)c1ccccc1)c1ccccc1 -6.36%
COc1cc(NC(=S)NNC(=O)CC(C)C)c(OC)cc1Cl -7.19%
Cc1cccc2c1N(CCOc1ccccc1)C(=O)C2=O -0.73%
CCN(Cc1ccccc1)C(=O)CSc1nc(C)cc2c1C(=O)OC2 8.21%
COc1cccc(CNn2cn[nH]c2=S)c1OCc1ccccc1 -1.76%
O=C(CC1Oc2ccccc2NC1=O)NCCCN1CCN(Cc2ccccc2)CC1 (centres undefined) -1.94%

inhibition, active:
COc1ccc(CN2CCCC(C(=O)c3ccc(Cl)cc3)C2)cc1Cn1cncn1 (centres undefined) 38.6%
Cc1cc(=O)[nH]c(N/N=C/c2ccc3c(c2)OCCO3)n1 29.5%
COc1cccc(CNCCc2c[nH]c3ccccc23)c1OCc1ccccc1F 27.2%
CC[C@@H]1Cc2cc(O)ccc2C2=C1c1ccc(O)cc1C[C@H]2CC 72.5%
COc1cccc2c1OCC(CN1CCN(C3CCCCC3)C(CCO)C1)=C2 (centres undefined) 26.6%
CN(C)c1ccc(/C=C2\NC(=S)N(Cc3ccccc3)C2=O)cc1 44.5%
CN(Cc1nc(-c2cnccn2)no1)Cc1n[nH]c2c1CCCCC2 37.3%
Cn1nc(C(F)(F)F)c(C(=O)Nc2cccc(C(F)(F)F)c2)c1SCc1ccc(Cl)cc1 33.8%
CC1(C)C2CC[C@]3(C)C(CC=C4[C@@H]5C[C@@](C)(CO)CC[C@]5(C(=O)O)CC[C@]43C)[C@@]2(C)CC[C@@H]1O (some centres undefined) 45.8%
Cc1onc(-c2ccccc2)c1-c1nnc(COC(=O)c2ccc(N(C)C)cc2)o1 62.4%
O=C(Cc1csc(Nc2nc(=S)[nH]c3ccccc23)n1)NCCCN1CCN(c2cccc(Cl)c2)CC1 32.6%
c1ccc(C(=NNc2nc3ccccc3s2)c2ccccn2)cc1 56.1%
CN(C)CCOC(=O)C(c1ccccc1)C1(O)CCCC1 (centres undefined) 98%
CCN1/C(=C\c2ccc3ccccc3[n+]2CC)Sc2cc(C)ccc21 34%
CCN1CCN(c2cc3nc(C)n(Cc4ccccc4)c(=O)c3cc2NC(=O)c2ccccc2F)CC1 84.6%
CC(=O)N1CCCc2cc(S(=O)(=O)N3CCCC(C(=O)N4CCN(c5cccc(Cl)c5)CC4)C3)ccc21 (centres undefined) 43.8%
CN(Cc1cccnc1)C(=O)c1cc(COc2ccc3ncccc3c2)on1 44.2%
O=[N+]([O-])c1c(NCCO)cc(Sc2nc3ccccc3s2)c2nonc12 74.6%
